Assay results as given in PubChem BioAssay (NCI).
Compounds without any hit were thinned out: in the full panel of roughly 83,000, 20% have a hit.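 48-hour exposure, single concentration, 96-well plates; percent growth endpoint where 0 means no net growth. Active: below 10.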 Activity calls are given as the source filed them.

Tested on: SK-OV-3 ovarian
Experiment: NCI-60 one-dose screen, 48 h (100 = growth as untreated, 0 = no growth, -100 = all killed)
Details: 10 µM
Description: Growth inhibition of the SK-OV-3 human tumor cell line is measured as a screen for anti-cancer activity. Cells are grown in 96 well plates and exposed to the test compound for 48 hours. Compounds are tested at a single concentration, which is 10^-5 M for most compounds. The reported endpoint is percent growth (GI% or GIPRCNT), where numbers from 0 - 100% represent growth inhibition, and numbers from -100% - 0 represent cell death. For example, a value of 40 represents 60% growth inhibition. A value of 0 means no net growth occurred over the course of the experiment. A value of -40 indicates 40% of cells at the beginning of the experiment died by the end of the experiment. A value of -100 means all cells are dead at the end of the experiment.
NCI-60 Human Tumor Cell Lines Screen was performed using the standard one-dose NCI protocol, which is described in more detail at https://dtp.cancer.gov/discovery_development/nci-60/default.htm.
Compounds with GIPRCNT values below 10 were considered active. Activity score was based on GIPRCNT using the following formula: […]
Score is 0 for GIPRCNT values of 100 or above, 50 for GIPRCNT values of 0, and 100 for GIPRCNT values of -100.

| Compound | growth |
| --- | --- |
| O=C1NC(=NC23CC4CC(CC(C4)C2)C3)N/C1=C\c1ccc2ncsc2c1 | 25.1% (inactive) |
| COC[C@@H](CC(C)C)N=C1N/C(=C\c2ccc3ncsc3c2)C(=O)N1C | 0.794% (active) |
| C=C1CC[C@H](C(=C)C)[C@H]2C=C(C)C(=O)C3=C(C(=O)[C@@](C)(O)C3)[C@H]12 | -89.1% (active) |
| C/C(=N\NC(N)=S)c1ccc(Nc2nc(SC(C)C)nc(-c3ccccc3)c2C#N)cc1 | 90% (inactive) |
| COc1cc(NC(=O)c2cc(-c3ccc(F)cc3F)ccc2O)cc(OC)c1OC | 34.5% (inactive) |
| N#Cc1c(-c2ccc(F)cc2)nc(SCc2ccc(F)cc2)nc1N1CCOCC1 | 39.6% (inactive) |
| COc1cc(/C=C/C(=O)c2ccc(NC(=O)CSc3nnc(-c4c[nH]c5ccccc45)n3-c3ccccc3)cc2)cc(OC)c1OC | 121% (inactive) |
| Oc1ccc(/C=C2\CCCc3cc4ccc(O)cc4[o+]c32)c(O)c1 | 86.3% (inactive) |
| CC(=O)c1ccc(Nc2nc(SC(C)C)nc(-c3ccccc3)c2C#N)cc1 | 36.2% (inactive) |
| CCOc1ccc(Nc2nc3ccccc3nc2Nc2ccc(OCC)cc2)cc1 | 108% (inactive) |
| COc1ccc(-c2ccc(/C=N/NC(=O)c3[nH]c4ccc(Br)cc4c3-c3ccccc3)s2)cc1 | 117% (inactive) |
| NC(=Nc1ccc(OCCCCCCCCn2ccnn2)cc1)c1ccccc1 | 21.2% (inactive) |
| COc1cc2oc(-c3cccc(C(=O)Nc4ccc(Cl)cc4)c3)cc(=O)c2c(OCCNC(=O)CNC(=O)OC(C)(C)C)c1OC | 92.7% (inactive) |
| CCOC(=O)C1=C(N)N(c2ccc(Cl)cc2)C2=C(C(=O)CC(C)(C)C2)C1c1ccc(N2CCOCC2)cc1 (stereo not given) | 109% (inactive) |
| COc1ccc2cc([C@H](C)C(=O)NCc3ccccc3)ccc2c1 | 40.6% (inactive) |
| O=C1NC(=NC23CC4CC(CC(C4)C2)C3)N/C1=C\c1ccc2ncccc2n1 | -10.5% (active) |
| C=C[C@@]12CN3CC[C@]1(O)[C@@](C(=O)OC)(CO2)c1[nH]c2ccccc2c1C3 | 115% (inactive) |
| Cc1ccc(C(C)C)cc1NC(=O)c1ccccc1N(C)C | 93.7% (inactive) |
| S=c1nc(-c2ccccc2)cc(-c2cc3ccccc3nc2Cl)[nH]1 | 75% (inactive) |
| COc1ccc(-c2cc(-c3cc(C(=O)c4ccc(Br)cc4)n4ccc(C)cc34)nc(N)c2C#N)cc1 | 105% (inactive) |

| Compound | growth |
| --- | --- |
| CC(C)(C)c1ccc(NCc2cn(-c3ccc(C(=O)O)cc3)nc2-c2ccc(C#N)cc2)cc1 | 112% (inactive) |
| COc1cc2c3c(n(CCCNCCO)c(=O)c2cc1OC)-c1nc2c(cc1C3=O)OCO2 | -14.2% (active) |
| CN(C(=O)c1ccc(C(C)(C)C)cc1)c1sc2c(c1C#N)CCC(=O)C2 | 101% (inactive) |
| COc1cccc(-c2ccc(/C=N/NC(=O)c3[nH]c4ccc(Br)cc4c3-c3ccccc3)o2)c1 | 34.2% (inactive) |
| CCCCOc1ccc(Nc2nc3ccccc3nc2Nc2ccc(OCCCC)cc2)cc1 | 106% (inactive) |
| CC1(C)CC[C@]2(C(=O)NCCCNCCCCNCCCN)CC[C@]3(C)C(=CC[C@@H]4[C@@]5(C)Cc6c([nH]c7ccccc67)C(C)(C)[C@@H]5CC[C@]43C)[C@H]2C1 | 66.6% (inactive) |
| COc1ccc([C@H]2C(C(=O)c3ccc(Cl)cc3)C3(N[C@@H]2c2ccccc2)C(=O)Nc2ccc(Cl)cc23)cc1 (stereo not given in full) | 17.3% (inactive) |
| COc1cc(/C=C/C(=O)c2cc(OC)c(OC)c(OC)c2)ccc1Oc1nc(Nc2ccc(F)cc2)nc(N(C)C)n1 | 49.5% (inactive) |
| Cc1ccc(F)cc1N/C=c1\s/c(=C(\C#N)C(=O)Nc2ccccc2)n(-c2ccccc2)c1=O | 78.1% (inactive) |
| C=C(c1ccc(OC)c(N)c1)c1cc(C)nc2ccccc12 | 21.7% (inactive) |
| COc1ccc(/C(C)=N/N=C2C(=O)N(C)c3ccc(Br)cc32)cc1S(N)(=O)=O | 58.8% (inactive) |
| Cc1cccc2cc(-c3cc(-c4ccccc4)nc(=S)[nH]3)c(Cl)nc12 | 116% (inactive) |
| O=S(=O)(Nc1ncccn1)c1ccc(-n2c(-c3ccc(Br)cc3)nc(-c3ccccc3)c2-c2ccccc2)cc1 | 76.4% (inactive) |
| CONC[C@]1(C)C=C2C(=O)[C@](C)(O)C3(CC3)C(C)=C2[C@H]1O | -14.4% (active) |
| CN(C)c1ccc(/C=C/C(=O)c2ccc(NC(=O)CN3C(=O)NC(C)(c4ccccc4)C3=O)cc2)cc1 (stereo not given) | 117% (inactive) |
| CN1C(=O)N(C)C2SC(N/N=C/c3cccs3)=NC21 (stereo not given) | 40.7% (inactive) |
| COc1cccc(-c2ccnc(/N=C(\N)Nc3ccc(S(=O)(=O)Nc4nc(C)cc(C)n4)cc3)n2)c1 | 84% (inactive) |
| COC(=O)c1c(C(=O)OC)c2n(c1C)[C@@H]([C@@H](C)[C@H]1CC[C@H]3[C@@H]4CCC5=CC(=O)CC[C@]5(C)[C@H]4CC[C@]13C)SC2 | 48.7% (inactive) |
| Cc1ccc2nc(COc3ccc(C(=O)NNC(=S)NC(=O)c4ccccc4)cc3)[nH]c2c1 | 67.2% (inactive) |
| CC(=O)c1ccc(Nc2nc(SCCC(C)C)nc(-c3ccc(F)cc3)c2C#N)cc1 | 98.7% (inactive) |
